Reference: ChEMBL document CHEMBL4513146, “CO-ADD screening of Karazin Kharkiv National University (Ukraine) compounds”
Entries with a potency or affinity are not part of this list.

Tests used:
Klebsiella pneumoniae = details: Concentration 32 ug.mL-1;; ASSAY_TEST Inhibition of Bacterial Growth; detection method Absorption (OD600); MEDIA CAMHB; plate type 384well; NBS; CORNING #3640; time 18 hr
Candida albicans = details: Concentration 32 ug.mL-1; ASSAY_TEST Inhibition of Fungal Growth; detection method Absorption (OD530)
Cryptococcus neoformans = details: Concentration 32 ug.mL-1; ASSAY_TEST Inhibition of Fungal Growth; detection method Resazurin; Absorption (OD600-OD570); plate type 384well; NBS; CORNING #3640

Cc1cccc(Cn2nc3c(=O)n(-c4cccc(Cl)c4C)ccn3c2=O)c1
Inhibition (Klebsiella pneumoniae): -2.16%
Inhibition (Candida albicans): 8.37%
Inhibition (Cryptococcus neoformans): -8.02%

Cc1cc(C)cc(N(Cc2c(F)cccc2Cl)S(=O)(=O)c2cccn3cnnc23)c1
Inhibition (Klebsiella pneumoniae): 7.41%
Inhibition (Candida albicans): 3.71%
Inhibition (Cryptococcus neoformans): -5.6%

COc1ccc(NC(=O)Cn2nc3c4cc(-c5ccc(C)c(C)c5)nn4ccn3c2=O)c(OC)c1
Inhibition (Klebsiella pneumoniae): -0.09%
Inhibition (Candida albicans): 3.53%
Inhibition (Cryptococcus neoformans): -22.33%

O=C(Cn1nc2c3cc(-c4ccc(F)cc4)nn3ccn2c1=O)Nc1ccc2c(c1)OCCO2
Inhibition (Klebsiella pneumoniae): 11.81%
Inhibition (Candida albicans): 2.29%
Inhibition (Cryptococcus neoformans): -25.22%

CCOC(=O)c1ccc(NC(=O)Cn2nc3ccc(SC(C)(C)C)nn3c2=O)cc1
Inhibition (Klebsiella pneumoniae): 7.26%
Inhibition (Candida albicans): 5.28%
Inhibition (Cryptococcus neoformans): -37.99%

O=C(CSc1nc2ccccc2n2cnnc12)Nc1cccc(Br)c1
Inhibition (Klebsiella pneumoniae): 2.26%
Inhibition (Candida albicans): -0.56%
Inhibition (Cryptococcus neoformans): -6.2%

CCOc1ccc(NC(=O)Cn2nc3c(N4CCCC4)nccn3c2=O)cc1
Inhibition (Klebsiella pneumoniae): 9.68%
Inhibition (Candida albicans): 0.82%
Inhibition (Cryptococcus neoformans): -8.38%

Cc1ccc(C)c(Cn2nc3ccc(-c4ccc(C)c(C)c4)nn3c2=O)c1
Inhibition (Klebsiella pneumoniae): 12.73%
Inhibition (Candida albicans): 1.53%
Inhibition (Cryptococcus neoformans): -14.79%

Cc1ccc(N(Cc2cccc(C)c2)S(=O)(=O)c2cccn3c(C)nnc23)cc1
Inhibition (Klebsiella pneumoniae): 5.17%
Inhibition (Candida albicans): 4.46%
Inhibition (Cryptococcus neoformans): -6.62%

Cc1nnc2c(S(=O)(=O)N(Cc3ccc(F)cc3)c3ccc(F)c(F)c3)cccn12
Inhibition (Klebsiella pneumoniae): 11.53%
Inhibition (Candida albicans): 8.25%
Inhibition (Cryptococcus neoformans): -10.38%

O=C(Cn1nc2c(N3CCOCC3)nccn2c1=O)Nc1cc(C(F)(F)F)ccc1Cl
Inhibition (Klebsiella pneumoniae): 12.08%
Inhibition (Candida albicans): 2.84%
Inhibition (Cryptococcus neoformans): -4.39%

O=C(Cn1nc2c3cc(-c4ccc(Cl)cc4)nn3ccn2c1=O)NCc1ccccc1
Inhibition (Klebsiella pneumoniae): 15.63%
Inhibition (Candida albicans): 3.19%
Inhibition (Cryptococcus neoformans): -21.92%

Cc1ccc(-n2ccn3c(=O)n(Cc4ccc(Cl)cc4)nc3c2=O)cc1C
Inhibition (Klebsiella pneumoniae): 1.49%
Inhibition (Candida albicans): 0.66%
Inhibition (Cryptococcus neoformans): -5.42%

CC(C)(C)Sc1ccc2nn(CC(=O)Nc3ccc(Cl)cc3)c(=O)n2n1
Inhibition (Klebsiella pneumoniae): 16.93%
Inhibition (Candida albicans): 5.49%
Inhibition (Cryptococcus neoformans): -24.82%

Cc1ccc(CNC(=O)c2ccc3nn(CC(=O)Nc4ccc(C(F)(F)F)cc4)c(=O)n3c2)cc1
Inhibition (Klebsiella pneumoniae): 8.75%
Inhibition (Candida albicans): 7.7%
Inhibition (Cryptococcus neoformans): -15.23%

CC(C)c1nnc2c(=O)n(CC(=O)Nc3ccc(C#N)cc3)c3ccccc3n12
Inhibition (Klebsiella pneumoniae): 6.44%
Inhibition (Candida albicans): 0.24%
Inhibition (Cryptococcus neoformans): -24.39%

O=C(Cn1nc2c(SC3CCCCC3)nccn2c1=O)N1CCN(c2ccccc2)CC1
Inhibition (Klebsiella pneumoniae): 7.42%
Inhibition (Candida albicans): 1.71%
Inhibition (Cryptococcus neoformans): -1.45%

Cc1ccc(C(=O)CSc2nnc3c(=O)n(-c4ccc(F)cc4)ccn23)c(C)c1
Inhibition (Klebsiella pneumoniae): 5.21%
Inhibition (Candida albicans): 2.78%
Inhibition (Cryptococcus neoformans): -8.55%

COc1ccc(-c2cc3c4nnc(SCC(=O)NCc5ccccc5)n4ccn3n2)cc1
Inhibition (Klebsiella pneumoniae): -10.83%
Inhibition (Candida albicans): 19.83%
Inhibition (Cryptococcus neoformans): -19.87%

O=c1c2nnc(SCc3cccc(C(F)(F)F)c3)n2ccn1-c1ccc(Br)cc1
Inhibition (Klebsiella pneumoniae): 4%
Inhibition (Candida albicans): 27.57%
Inhibition (Cryptococcus neoformans): -8.16%

COc1ccc(NC(=O)Cn2nc3c4cc(-c5ccc(C)c(C)c5)nn4ccn3c2=O)cc1
Inhibition (Klebsiella pneumoniae): 9.06%
Inhibition (Candida albicans): 19.37%
Inhibition (Cryptococcus neoformans): -31.22%

Cc1ccc(NC(=O)Cn2nc3c(N4CC(C)CC(C)C4)nccn3c2=O)c(F)c1 (configuration not stated)
Inhibition (Klebsiella pneumoniae): 10.72%
Inhibition (Candida albicans): 3.58%
Inhibition (Cryptococcus neoformans): -9.98%

CCOc1ccc(-n2ccn3c(SCC(=O)NCc4ccccc4Cl)nnc3c2=O)cc1
Inhibition (Klebsiella pneumoniae): 10.62%
Inhibition (Candida albicans): 2.57%
Inhibition (Cryptococcus neoformans): -15.06%

CCOc1ccc(C(=O)CSc2nnc3c(=O)n(-c4ccc(C)c(C)c4)ccn23)cc1
Inhibition (Klebsiella pneumoniae): 1.39%
Inhibition (Candida albicans): 10.64%
Inhibition (Cryptococcus neoformans): -7.55%

O=C(CSc1nc2ccccc2n2cnnc12)N1CCN(c2ccc(F)cc2)CC1
Inhibition (Klebsiella pneumoniae): 8.82%
Inhibition (Candida albicans): 1.33%
Inhibition (Cryptococcus neoformans): 6.24%

Cc1cccc(N(Cc2cccc(F)c2)S(=O)(=O)c2cccn3c(C)nnc23)c1
Inhibition (Klebsiella pneumoniae): 14.45%
Inhibition (Candida albicans): 2.26%
Inhibition (Cryptococcus neoformans): -8.56%

COc1cc(-c2nnc3c(=O)n(Cc4ccc(Cl)cc4)ccn23)cc(OC)c1OC
Inhibition (Klebsiella pneumoniae): 11.02%
Inhibition (Candida albicans): -0.08%
Inhibition (Cryptococcus neoformans): -21.41%

Cc1cccc(NC(=O)CSc2nnc3c4cc(-c5ccccc5)nn4ccn23)c1C
Inhibition (Klebsiella pneumoniae): 7.23%
Inhibition (Candida albicans): 5.25%
Inhibition (Cryptococcus neoformans): -12.53%

O=c1c2sccc2n2c(=O)n(Cc3ccc(Cl)cc3)nc2n1Cc1cccs1
Inhibition (Klebsiella pneumoniae): -1.66%
Inhibition (Candida albicans): 32.28%
Inhibition (Cryptococcus neoformans): -17.8%
